In the supplement of paper PMC6331611 one finds normalized growth data, which are given here for 51 compounds.

± gives the standard deviation of the averaged measurements. The full ranking holds about 1,600 compounds; the median of “normalized growth (OD600, IQM-normalized) in LPM” is about 1, and the lowest 2% start at about 0.014. This excerpt belongs to a sample that is enriched for the lowest values.

The subject of the test is Salmonella enterica serovar Typhimurium SL1344. Nature of the test: normalized growth (OD600, IQM-normalized) in LPM (fraction of plate interquartile mean); higher = more bacterial growth (less inhibition). The following applies: LPM pH 5.8; 10 µM; 16 h.
`CN1CC(=O)N2[C@H](c3ccc4c(c3)OCO4)c3[nH]c4ccccc4c3C[C@@H]2C1=O` returned a normalized growth of 1.19 ± 0.024.

As to `CC(=O)N(c1onc(C)c1C)S(=O)(=O)c1ccc(N)cc1`, the normalized growth stood at 1.08 ± 0.046.

`CC(=O)Nc1ncc([N+](=O)[O-])s1` yielded a normalized growth of 0.899 ± 0.018.

In turn, `O=C(O)CCNC(=O)c1ccc(/N=N/c2ccc(O)c(C(=O)O)c2)cc1` gave a normalized growth of 1 ± 0.051.

Regarding `CC(C)C[C@@H]1NC(=O)[C@H](CCCN)NC(=O)[C@H](C(C)C)NC(=O)[C@H](Cc2ccc(O)cc2)N[C@@H](CCC(=O)O)C(=O)N[C@@H](CC(N)=O)C(=O)[C@@H](Cc2ccccc2)NC(=O)[C@H](Cc2ccccc2)NC(=O)[C@@H]2CCCN2C(=O)[C@@H](Cc2ccccc2)NC1=O`, the normalized growth is 0.992 ± 0.1.

In turn, `C#C[C@]1(O)CC[C@H]2[C@@H]3CCc4cc(OC5CCCC5)ccc4[C@H]3CC[C@@]21C` displayed a normalized growth of 0.954 ± 0.1.

Consider `CN1CCN(c2c(F)cc3c(=O)c(C(=O)O)cn4c3c2SCC4)CC1`, for which the normalized growth was 0.02519 ± 0.00023.

For the compound `C[C@H]1COc2c(N3CCN(C)CC3)c(F)cc3c(=O)c(C(=O)O)cn1c23`, the normalized growth turned out to be 0.00833 ± 0.00037.

Compound `Cc1ccc(Nc2c(F)cccc2Cl)c(CC(=O)O)c1` returned a normalized growth of 1.11 ± 0.053.

`CC(C)(S)[C@@H](N)C(=O)O` came in with a normalized growth of 1.083 ± 0.0063.

In turn, `CCN(CC)CCOc1ccc2c(c1)C(=O)c1cc(OCCN(CC)CC)ccc1-2` came in with a normalized growth of 1.02 ± 0.083.

The compound `CC(C)(Oc1ccc(C(=O)c2ccc(Cl)cc2)cc1)C(=O)O` came in with a normalized growth of 0.976 ± 0.024.

Compound `CCCCC(=O)N(Cc1ccc(-c2ccccc2-c2nnn[nH]2)cc1)[C@H](C(=O)O)C(C)C` returned a normalized growth of 0.845 ± 0.034.

`O=C(OOC(=O)c1ccccc1)c1ccccc1` came in with a normalized growth of 1.08 ± 0.046.

Regarding `C=CC1=C(C(=O)O)N2C(=O)[C@@H](NC(=O)/C(=N\O)c3csc(N)n3)[C@H]2SC1`, the normalized growth came out at 0.0112 ± 0.00049.

In turn, `CCCCCCCCCCCCCCCC[N+](C)(C)C` returned a normalized growth of 0.982 ± 0.038.

Regarding `CC(=O)Oc1cc2c(s1)CCN(C(C(=O)C1CC1)c1ccccc1F)C2` (stereo unspecified), the normalized growth turned out to be 1.08 ± 0.1.

As to `C[N+]1(C)[C@@H]2CC[C@H]1C[C@@H](OC(=O)C(O)c1ccccc1)C2` (stereo partly specified), the normalized growth turned out to be 0.976 ± 0.081.

On to `CC=CC1=C(C(=O)O)N2C(=O)[C@@H](NC(=O)[C@H](N)c3ccc(O)cc3)[C@H]2SC1`, for which the normalized growth was found to be 1.04 ± 0.032.

Take `CN(C)[C@@H]1C(O)=C(C(N)=O)C(=O)[C@@]2(O)C(O)=C3C(=O)c4c(O)cccc4[C@@](C)(O)[C@H]3[C@H](O)[C@@H]12`: the normalized growth was determined as 0.0138 ± 0.00025.

For `CC(=O)Oc1cccc(C(=O)O)c1OC(C)=O`, the normalized growth turned out to be 0.912 ± 0.079.

In turn, `CC(=O)Nc1ccc(OC(C)=O)cc1` gave a normalized growth of 1.05 ± 0.08.

`Nc1[nH]cnc2ncnc1-2` returned a normalized growth of 0.993 ± 0.02.

With `N[C@@H](Cc1cc(I)c(Oc2cc(I)c(O)c(I)c2)c(I)c1)C(=O)O`, the normalized growth came to 1.03 ± 0.039.

`C/C=C(/C(=C/C)c1ccc(O)cc1)c1ccc(O)cc1` returned a normalized growth of 1.04 ± 0.035.

The compound `O=c1cc[nH]c(=O)[nH]1` gave a normalized growth of 1.06 ± 0.04.

The compound `C#C[C@]1(O)CC[C@H]2[C@@H]3[C@H](C)CC4=C(CCC(=O)C4)[C@H]3CC[C@@]21C` displayed a normalized growth of 0.987 ± 0.048.

Turning to `C[C@@H]1CN(c2c(F)c(F)c3c(=O)c(C(=O)O)cn(C4CC4)c3c2F)C[C@H](C)N1`, the normalized growth stood at 0.0487 ± 0.0099.

Compound `NC1CCN(c2c(F)cc3c(=O)c(C(=O)O)cn(C4CC4)c3c2Cl)C1` (stereo unspecified) came in with a normalized growth of 0.0132 ± 0.00024.

Take `CC(=O)OC1CC2CCC1(C)C2(C)C` (stereo unspecified): the normalized growth came out at 1.21 ± 0.048.

Regarding `S=C1SCN(Cc2ccccc2)CN1Cc1ccccc1`, the normalized growth was found to be 1.11 ± 0.061.

For the compound `CO[C@H]1C[C@H](O[C@H]2[C@H](C)O[C@@H](O[C@@H]3/C(C)=C/C[C@@H]4C[C@@H](C[C@]5(C=C[C@H](C)[C@@H](C6CCCCC6)O5)O4)OC(=O)[C@@H]4C=C(C)[C@@H](O)[C@H]5OC/C(=C\C=C\[C@@H]3C)[C@]54O)C[C@@H]2OC)O[C@@H](C)[C@@H]1O`, the normalized growth was determined as 0.776 ± 0.03.

Take `CC1/C=C/C=C/C=C/C=C/C=C/C=C/C=C/C(OC2O[C@H](C)[C@@H](O)[C@H](N)[C@@H]2O)CC(O)C(C(=O)O)C(O)CC(=O)CC(O)CC(O)CC(O)CC(=O)CCCC(=O)CC(=O)OC1C(C)CC(C)C(O)CC(=O)c1ccc(N)cc1` (stereo partly specified): the normalized growth was 1.03 ± 0.045.

`CC(C)(C)CC(C)(C)c1ccc(O)c(Cc2ccc(Cl)cc2Cl)c1` gave a normalized growth of 0.861 ± 0.066.

Regarding `CC1COc2c(N3CCN(C)CC3)c(F)cc3c(=O)c(C(=O)O)cn1c23` (stereo unspecified), the normalized growth turned out to be 0.0109 ± 0.00084.

With `O=c1[nH]cnc2c1ncn2[C@@H]1O[C@H](CO)[C@@H](O)[C@H]1O`, the normalized growth was determined as 1.13 ± 0.034.

On to `C=NC(C(=O)NC1C(=O)N2C1SC(C)(C)C2C(=O)O)c1ccccc1` (stereo unspecified), for which the normalized growth amounted to 0.913 ± 0.058.

The compound `Cc1c(Nc2ncccc2C(=O)O)cccc1C(F)(F)F` came in with a normalized growth of 1.04 ± 0.041.

`COc1ccc2cc1Oc1ccc(cc1)C[C@H]1c3c(cc4c(c3Oc3cc5c(cc3OC)CCN(C)[C@@H]5C2)OCO4)CCN1C` showed a normalized growth of 0.938 ± 0.024.

`CC(=O)Nc1ccc(S(=O)(=O)c2ccc(NC(C)=O)cc2)cc1` gave a normalized growth of 0.889 ± 0.067.

Compound `C=C(C)[C@H]1CC=C(C)CC1` showed a normalized growth of 0.978 ± 0.024.

In turn, `CN(C)[C@@H]1C(O)=C(C(N)=O)C(=O)[C@@]2(O)C(O)=C3C(=O)c4c(O)ccc(Cl)c4[C@@](C)(O)[C@H]3C[C@@H]12` registered a normalized growth of 0.0113 ± 0.00051.

Compound `CC1CCc2c(N3CCC(O)CC3)c(F)cc3c(=O)c(C(=O)O)cn1c23` (stereo unspecified) had a normalized growth of 0.0179 ± 0.013.

`Cc1oc(=O)oc1CN1CCN(c2cc3c(cc2F)c(=O)c(C(=O)O)c2n3C(C)S2)CC1` (stereo unspecified) registered a normalized growth of 0.00846 ± 7.6e-05.

Regarding `CN(C)[C@@H]1C(O)=C(C(=O)NCN2CCCC2)C(=O)[C@@]2(O)C(O)=C3C(=O)c4c(O)cccc4[C@@](C)(O)[C@H]3C[C@@H]12`, the normalized growth stood at 0.854 ± 0.027.

`CC(=O)NCCCS(=O)(=O)O` registered a normalized growth of 0.949 ± 0.11.

On to `CC(=O)N[C@@H]([C@@H](O)[C@H](O)[C@H](O)CO)[C@@H](O)CC(=O)C(=O)O`, for which the normalized growth came to 1 ± 0.065.

`CCOC(=O)O[C@]1(C(=O)COC(=O)CC)CC[C@H]2[C@@H]3CCC4=CC(=O)C=C[C@]4(C)[C@H]3[C@@H](O)C[C@@]21C` came in with a normalized growth of 1 ± 0.03.

`COC(=O)Nc1nc2cc(Sc3ccccc3)ccc2[nH]1` came in with a normalized growth of 0.987 ± 0.024.

In turn, `C1CCN2C[C@@H]3C[C@@H](CN4CCCC[C@@H]34)[C@H]2C1` had a normalized growth of 1.13 ± 0.04.

Regarding `CN(C)[C@@H]1C(O)=C(C(N)=O)C(=O)[C@@]2(O)C(O)=C3C(=O)c4c(O)cccc4[C@@](C)(O)[C@H]3C[C@@H]12`, the normalized growth is 0.0127 ± 0.00026.
